# The supplement of paper PMC11150407
# In all, about 2,100 compounds went through this assay and about 180 (8.6%) showed an effect of 50% or more. This is one part of a sample in which strong results are shown more often than they occur.
# System: MOLM1 and UCSD/AML1 (averaged)
# Assay: cell viability relative to DMSO control (POC); higher = less growth inhibition
# Conditions: 1 µM; 72 h
# Protocol: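 Primary viability screen in the 3q26 EVI1-high AML cell lines MOLM1 and UCSD/AML1 (1.5e3 cells/well, 384-well), compounds at 1 uM for 72 h. ATP CellTiter-Glo read-out given as percent of viable cells over DMSO control (POC), averaged over duplicates. DMSO was the negative control and 5 uM etoposide the positive control. This mapping covers the MicroSource Spectrum and Selleck anticancer libraries (drug names).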
row,SMILES,cell viability [%]
1,CC1(C)C(=O)C=C[C@]2(C)[C@H]3CC[C@@]4(C)[C@H](c5ccoc5)OC(=O)[C@H]5O[C@]54[C@]3(C)[C@H](O)C[C@@H]12,98.3
2,O=C1CN=C(c2ccccc2Cl)c2cc([N+](=O)[O-])ccc2N1,87
3,C[C@H]1O[C@@H](O[C@H]2[C@@H](O)C[C@H](O[C@H]3[C@@H](O)C[C@H](O[C@H]4CC[C@@]5(C)[C@H](CC[C@@H]6[C@@H]5CC[C@]5(C)[C@@H](C7=CC(=O)OC7)[C@@H](O)C[C@]65O)C4)O[C@@H]3C)O[C@@H]2C)C[C@H](O)[C@@H]1O,3.82
4,COc1ccc2c(c1OC)C(=O)O[C@H]2[C@H]1c2cc3c(cc2CCN1C)OCO3,93.9
5,CNC(C)[C@H](O)c1ccccc1 (stereo partly specified),93.6
6,C=C[C@H]1CN2CC[C@H]1C[C@H]2[C@H](OC(=O)OCC)c1ccnc2ccc(OC)cc12,98.5
7,CCCCCCCCCc1ccc(O)cc1,105
8,CC(C)C[C@H]1C(=O)N2CCC[C@H]2[C@]2(O)O[C@](NC(=O)[C@@H]3C=C4c5cccc6[nH]c(Br)c(c56)C[C@H]4N(C)C3)(C(C)C)C(=O)N12,108
9,CCSCC[C@H](N)C(=O)O,99.2
10,N#Cc1c(Cl)c(Cl)c(Cl)c(C#N)c1Cl,1.55
11,CC(=O)O[C@@H]1C[C@@]2(C)[C@H](c3ccoc3)C[C@H]3O[C@]32[C@]2(C)C(=O)C(O)=C3C(C)(C)C(=O)C=C[C@]3(C)[C@@H]12,19.3
12,CN[C@@H]1[C@@H](O)[C@@H](O[C@@H]2[C@@H](O)[C@H](O[C@H]3O[C@H]([C@@H](C)O)[C@@H](O)[C@H](O)[C@H]3N)[C@@H](N)C[C@H]2N)OC[C@]1(C)O,92
13,COc1cc2c(cc1OC)[C@@H]1C(=O)c3ccc4oc(C(C)C)cc4c3O[C@@H]1CO2,81.7
14,CC1CC(Cl)CCC1C(=O)OC(C)(C)C (stereo unspecified),102
15,"C[C@]12CCC(=O)C[C@@H]1CC[C@@H]1[C@@H]2CC[C@]2(C)C(=O)CC[C@@H]12 [5alpha-ANDROSTAN-3,17-DIONE]",101
16,C[CH2][Hg][S]c1ccccc1C(=O)[O-].[Na+],99.6
17,COc1ccc2c(c1OC)C(=O)O[C@@H]2[C@H]1c2cc3c(cc2CCN1C)OCO3,88
18,CC(=O)O[C@H]1C[C@@H](OC(C)=O)C(C)(C)C2C[C@@H](OC(C)=O)[C@]3(C)C(CC[C@@]4(C)[C@H](c5ccoc5)C(=O)[C@H]5O[C@]543)[C@]21C (stereo partly specified),85.4
19,c1ccc(/N=N/c2ccccc2)cc1,96.4
20,Cc1ccc(O)cc1.Cc1cccc(O)c1.Cc1ccccc1O,98.6
21,O=C(NC(=O)c1c(F)cccc1F)Nc1ccc(Cl)cc1,118
